In PubChem BioAssay AID602393 (Broad Institute, 2012) one finds reporter increase data, which are given here for 83 compounds.

SMILES strings stand for the structures. Screen size: about 350,000 compounds; about 7,000 (2%) were called active. Shown is part of a subset that was picked to be rich in actives. A number with no mark means an inactive call. Cut-off read from the data, not from the text of the source: active = activation above about 40%; inconclusive = no clear call, values can overlap the other calls; inactive = below that.

The experiment can be described thus: Bmi1 luciferase reporter increase in mESCs, primary screen, esBAF inhibitor project, mouse ES cells, Bmi1 luciferase knock-in, single point (AID 602393).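 Note: 0% = median of the plate's neutral control wells and 100% = double that signal; a rise in the Bmi1 reporter signal indicates esBAF inhibition.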 To be noted: 24 h, at 12.5 µM, active compounds read high, 100% = twice the neutral-well signal.
`COc1ccc(CN(C)C[C@H]2OCCCC[C@@H](C)Oc3ccc(NS(C)(=O)=O)cc3C(=O)N([C@@H](C)CO)C[C@H]2C)cc1`: the reporter increase is -3.35%.

Consider `COc1ccc(CNC(=O)C[C@H]2CC[C@@H]3[C@H](COc4ccc(NC(=O)C5CC5)cc4C(=O)N3C)O2)cc1`, for which the reporter increase was -1.53%.

Turning to `COc1cccc(C(O)c2nc(-c3ccc(C)c(C)c3)cs2)c1` (stereo not drawn), the reporter increase was 3.8%.

Take `CN(c1cccc(NC(=O)Nc2ccc(Cl)cc2)c1)S(C)(=O)=O`: the reporter increase is 50.6% (active).

Regarding `Cc1noc(C)c1S(=O)(=O)N(C)C[C@H]1OCCCC[C@@H](C)Oc2ccc(NC(=O)c3ccccc3)cc2C(=O)N([C@@H](C)CO)C[C@H]1C`, the reporter increase is 5.48%.

Take `OC(c1ccccc1)c1nc(-c2cnc3ccccc3c2)cs1` (stereo not drawn): the reporter increase is 50.7% (active).

As for `CC1CCN(Cc2nc3c(c(=O)n(C)c(=O)n3C)n2CCc2ccccc2)CC1`, the reporter increase is -5.75%.

With `O=C(Nc1ccon1)c1sc2ccccc2c1Cl`, the reporter increase is 48.7% (active).

Turning to `CC(C)CC#Cc1cnc2c(c1)C(=O)N([C@H](C)CO)C[C@H](C)[C@@H](CN(C)C(=O)Cc1cccnc1)O2`, the reporter increase was -2.07%.

On to `COCC1CCCN(C(=O)c2ccc3oc(C(C)C)nc3c2)C1` (stereo not drawn), for which the reporter increase is 21.9%.

As for `O=C(O)CC1=C(Nc2ccccc2)C(=O)N(c2ccccc2)C1c1ccc(Cl)cc1` (stereo not drawn), the reporter increase was 49.1% (active).

On to `CNC[C@H]1OCCCC[C@@H](C)Oc2ccc(NC(=O)Cc3ccccc3)cc2C(=O)N([C@H](C)CO)C[C@@H]1C`, for which the reporter increase was -1.06%.

`CCCNC(=O)N(C)C[C@H]1Oc2cc(C3=CCCCC3)ccc2S(=O)(=O)N([C@H](C)CO)C[C@H]1C`: the reporter increase was -6.45%.

Turning to `CCn1c(Cc2ccccc2)nnc1SCc1nc2ccccc2c(=O)[nH]1`, the reporter increase was -5.17%.

As to `Cc1cc(OCc2cc(C(=O)NCc3cc(C(C)C)no3)no2)cc(C)c1Cl`, the reporter increase was 81.9% (active).

With `COc1cccc(CNC(=O)[C@@H]2[C@@H](CO)[C@@H]3Cn4c(ccc(-c5ccncc5)c4=O)[C@H]2N3C(C)=O)c1`, the reporter increase is 5.45%.

With `C[C@@H](O)C#Cc1cnc2c(c1)C(=O)N([C@@H](C)CO)C[C@H](C)[C@@H](CN(C)CC1CCCCC1)O2`, the reporter increase is -1.99%.

Take `CCCNC(=O)C[C@H]1C[C@@H]2c3cc(NC(=O)c4ccc5c(c4)OCO5)ccc3O[C@@H]2[C@@H](CO)O1`: the reporter increase was 0.264%.

Consider `COc1ccc(/C=N/OCc2ccccc2C#N)c(OC)c1`, for which the reporter increase is 82.2% (active).

Regarding `C/C=C/c1ccc2c(c1)O[C@H](CN(C)C(=O)CN(C)C)[C@H](C)CN([C@@H](C)CO)S2(=O)=O`, the reporter increase was 0.684%.

Regarding `CO[C@H]1CN(C)C(=O)c2ccc(NC(=O)c3cnccn3)cc2OC[C@@H](C)N(C(C)=O)C[C@H]1C`, the reporter increase was -1.77%.

Consider `O=S(=O)(Nc1ncnc2sccc12)c1cccc(F)c1`, for which the reporter increase is -8.41%.

In the case of `C[C@@H]1CN([C@H](C)CO)C(=O)c2cc(C#CC3(O)CCCC3)cnc2O[C@H]1CN(C)C(=O)C1CCC1`, the reporter increase was 2.77%.

`CCCNC(=O)C[C@H]1CC[C@H]2[C@@H](COC[C@H](O)CN2C(=O)CC)O1`: the reporter increase is 5.31%.

On to `O=C(Nc1cccc2ccccc12)c1[nH]c(-c2ccccc2)c2c1C(=O)N(C1CC1)C2=O`, for which the reporter increase is -8.26%.

`C[C@@H]1CN([C@@H](C)CO)C(=O)c2cc(NS(=O)(=O)c3ccccc3)ccc2O[C@@H](C)CCCCO[C@@H]1CN(C)S(=O)(=O)c1cccs1`: the reporter increase was 6.97%.

For `CC(C)=C1SC(N2CCN(c3cccc(C)c3)CC2)=NC1=O`, the reporter increase was -1.1%.

Take `O=C(Nc1cc(F)ccc1F)c1ccc2c(=O)n3c(nc2c1)CCC3`: the reporter increase is 54.2% (active).

With `O=C(COC(=O)c1cc(=O)[nH]c2ccccc12)NCc1cccc(Cl)c1`, the reporter increase was -2.45%.

In the case of `CNC[C@H]1Oc2cc(C#CC(C)(C)O)ccc2S(=O)(=O)N([C@@H](C)CO)C[C@@H]1C`, the reporter increase was -0.555%.

As to `CCCc1cn(CC[C@@H]2CC[C@@H](NC(=O)C3CC3)[C@H](CO)O2)nn1`, the reporter increase was 1.12%.

For the compound `COc1cc(OC)cc(-c2cc3ccc(F)cc3cn2)c1`, the reporter increase is 58.7% (active).

Take `CCOC(=O)C1(Cc2ccccc2C)CCCN(C(=O)CN2C(=O)CSC2=O)C1` (stereo not drawn): the reporter increase was 15.7%.

Take `C[C@@H]1CN([C@H](C)CO)C(=O)c2cccc(NS(=O)(=O)c3ccc(F)cc3)c2O[C@@H]1CN(C)S(=O)(=O)c1ccc(Cl)cc1`: the reporter increase is 0.559%.

Consider `CS(=O)(=O)N1CCc2cc(C(=O)Nc3ccccc3Br)ccc21`, for which the reporter increase was 34.7%.

In the case of `O=C(Cc1ccccn1)N[C@H]1CC[C@H](CCNS(=O)(=O)c2cccc(F)c2)O[C@@H]1CO`, the reporter increase was 0.895%.

On to `CCN(CC)C(=O)C1=C(C)N(Cc2ccc(OC)cc2)C(=O)C(CC(=O)NCc2ccco2)C1` (stereo not drawn), for which the reporter increase is -3.89%.

As to `FC(F)(F)c1ccccc1Cc1c(-c2ccccc2)nc2c3ccccc3ccn12`, the reporter increase is 3.35%.

Turning to `CC(Oc1cccc(NC(=O)c2cccs2)c1)C(=O)c1ccccc1` (stereo not drawn), the reporter increase was 5.41%.

In the case of `Cc1nn(-c2ccccc2)c(CC(C)(C)C(=O)O)c1C(=O)O`, the reporter increase was -1.54%.

With `Cc1cccc(NC(=O)/C=C/c2ccc3c(c2)OCO3)n1`, the reporter increase is 9.44%.

Take `CC(C)NC(=O)N(C)C[C@H]1OCCCC[C@H](C)Oc2ccc(NC(=O)Nc3ccc4c(c3)OCO4)cc2C(=O)N([C@H](C)CO)C[C@@H]1C`: the reporter increase was 4.2%.

`Cc1csc(NC(=O)Nc2ccccc2[N+](=O)[O-])n1`: the reporter increase is 60.4% (active).

On to `COc1ccc2nc(SCC(=O)Nc3c(C)cc(C)cc3C)[nH]c2c1`, for which the reporter increase was -3.13%.

Consider `CCCNC(=O)N1[C@H](C#N)[C@@H](c2ccccc2)[C@H]1CO`, for which the reporter increase was -3.13%.

With `CCCCSc1nc2ccccc2[nH]1`, the reporter increase was 56.3% (active).

On to `O=C(Nc1ccc(Cl)cc1)c1csc([C@@H]2O[C@H](CO)[C@H](O)[C@H](O)[C@H]2O)n1`, for which the reporter increase is -3.58%.

Consider `Fc1cccc(Cc2c(-c3ccc(Cl)cc3)nc3ccc(Cl)cn23)c1`, for which the reporter increase is 7.58%.

Take `Cc1ccc(-c2noc(CNC(=O)c3ccoc3C)n2)cc1`: the reporter increase was 1.49%.

With `O=C(C[C@@H]1C[C@H]2c3cc(NC(=O)NC4CCCC4)ccc3O[C@H]2[C@H](CO)O1)NCc1cc(F)ccc1F`, the reporter increase was 5.15%.

`O=C(COC(=O)c1cccc(Cl)c1Cl)NC1CCCCCC1`: the reporter increase is -2.51%.

Consider `COc1ccc(C(=O)CCc2ccccc2O)c(OC)c1`, for which the reporter increase was 92.4% (active).

With `CC(C)(C)c1ccc(C(=O)NNC(=O)Cc2ccccc2)cc1`, the reporter increase is 49% (active).

Regarding `C[C@H]1CN([C@@H](C)CO)C(=O)CCCn2nncc2CO[C@H]1CN(C)Cc1ccc2c(c1)OCO2`, the reporter increase was 0.657%.

As to `COc1ccc(S(=O)(=O)N(C)C[C@H]2OCCCC[C@H](C)Oc3ccc(NC(=O)Nc4ccc(F)cc4)cc3C(=O)N([C@@H](C)CO)C[C@H]2C)cc1`, the reporter increase was 0.828%.

Regarding `C[C@@H]1CN([C@@H](C)CO)C(=O)c2cc(-c3ccc(C#N)cc3)cnc2O[C@H]1CN(C)C(=O)CN(C)C`, the reporter increase is 0.919%.

Consider `COc1ccc(C#Cc2cnc3c(c2)C(=O)N([C@H](C)CO)C[C@@H](C)[C@H](CN(C)C(=O)Nc2cccc(OC)c2)O3)cc1`, for which the reporter increase was 4.12%.

As for `COC(=O)Cc1c(C)c2ccc(OCC(=O)NCc3ccc4c(c3)OCO4)cc2oc1=O`, the reporter increase was 4.08%.

Take `CCOc1ccc(C(=O)Nc2c3c(nn2-c2ccccc2)CS(=O)(=O)C3)cc1`: the reporter increase is -0.973%.

Consider `O=C(O)CSc1nnc(-c2ccc3c(c2)OCO3)n1-c1ccccc1`, for which the reporter increase was 19.1%.

For `CCS(=O)(=O)Nc1ccc2c(c1)C(=O)N(C)[C@@H]1CC[C@H](CC(=O)N3CCCCC3)O[C@@H]1CO2`, the reporter increase was -2.06%.

For the compound `CCNC(=O)C[C@@H]1CC[C@H](NC(=O)C2CCC2)[C@@H](CO)O1`, the reporter increase was 4.25%.

In the case of `O=C(O)C[C@@H]1C[C@@H]2c3cc(NC(=O)Nc4ccccc4)ccc3O[C@@H]2[C@H](CO)O1`, the reporter increase is 2.21%.

As for `O=C(C[C@H]1C=C[C@H](NC(=O)C2CCC2)[C@H](CO)O1)NCCCN1CCOCC1`, the reporter increase was 1%.

In the case of `O=C(CNC(=O)c1ccco1)NNC(=O)c1ccc(Br)cc1`, the reporter increase was -0.872%.

Turning to `Cc1ccc(NC(=O)c2ccco2)cc1`, the reporter increase was 58.7% (active).

Take `COc1ccc(S(=O)(=O)Nc2ccc3c(c2)C(=O)N([C@@H](C)CO)C[C@@H](C)[C@H](CN(C)C(=O)Nc2ccc(C(F)(F)F)cc2)OCCCC[C@@H](C)O3)cc1`: the reporter increase is 7.49%.

Regarding `COc1cccc(OC)c1C(=O)Nc1nnc(C(C)C)s1`, the reporter increase was 4.44%.

On to `O=C(NNC(=O)c1cc2c(s1)CCCC2)c1ccccc1`, for which the reporter increase was 40.9% (active).

On to `O=C(c1noc2c1CCCC2)N1CCc2ccccc2C1`, for which the reporter increase is 63.6% (active).

Take `Cc1csc2nc(COC(=O)c3cccc(N(C)C)c3)cc(=O)n12`: the reporter increase is 82.1% (active).

Take `CCC(CC)c1nnc(NC(=O)C2=COCCO2)s1`: the reporter increase was 53.6% (active).

For `CO[C@H]1CN(C)C(=O)c2cc(NC(=O)c3cc(C)on3)ccc2OC[C@H](C)N(C(C)=O)C[C@H]1C`, the reporter increase was 0.72%.

Turning to `Cc1ccc(S(=O)(=O)Nc2ccc3c(c2)C(=O)N([C@H](C)CO)C[C@@H](C)[C@H](CN(C)C(=O)Nc2ccc(C(F)(F)F)cc2)OCCCC[C@H](C)O3)cc1`, the reporter increase is -0.527%.

Turning to `COc1ccc(N=C(C)c2sc3ccccc3c2O)cc1`, the reporter increase is 50.4% (active).

Regarding `O=C(c1ccccc1)N1CCN(c2cc(-c3ccccc3)nc3cc(-c4cccc(Cl)c4)nn23)CC1`, the reporter increase is -1.84%.

Regarding `CC(C)NC(=O)N(C)C[C@H]1Oc2c(NC(=O)c3ccncc3)cccc2C(=O)N([C@@H](C)CO)C[C@H]1C`, the reporter increase is 1.56%.

In the case of `O=C(N[C@H]1CC[C@@H](CCNS(=O)(=O)c2cccc(Cl)c2)O[C@@H]1CO)c1ccncc1`, the reporter increase was 0.826%.

Regarding `CCn1ccnc1CN(C)C(=O)c1ccc2nc(Cc3ccc(OC)cc3)oc2c1`, the reporter increase was -2.21%.

Turning to `O=C(NCCNc1ccc([N+](=O)[O-])cc1Cl)c1ccccc1F`, the reporter increase is 7.96%.

Turning to `CO[C@@H]1CC[C@H]2CCOc3c(C#N)cccc3C(=O)N(C)C[C@@H](OC)[C@H](C)C(=O)N(C)C[C@@H]1O2`, the reporter increase is -3.58%.

Consider `CCNC(=O)C[C@@H]1CC[C@@H]2[C@@H](COc3ccc(NC(C)=O)cc3C(=O)N2C)O1`, for which the reporter increase is -3.06%.

Take `FC(F)(F)Oc1ccc(NC(=S)NCc2ccccc2)cc1`: the reporter increase is -1.5%.
